Measurements taken from the supplement of paper PMC6555819.

Key:
Test in all cases: PBM binding z-score (relative to random genomic background probes); higher = stronger binding; sequences stand for … in GC…GCGATTGACAGCGTAGAATGAAGG
[1] = system: FXR:RXRa (NR concentration 270 nM, RXRa partner concentration 90 nM)
In short: (§1)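 Scanned fluorescence from custom Agilent 4×180K protein-binding microarrays was regression-normalized. Binding z-scores use random background probes as reference. Ligand-free nuclear receptor dimers were incubated on the arrays for 1 h and detected with antibodies against each partner (one per run).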

[2] = system: LXRa:RXRa (NR concentration 270 nM, RXRa partner concentration 90 nM)
In short: as §1

[3] = system: LXRa homodimer (NR concentration 270 nM)
In short: as §1

[4] = system: LXRb:RXRa (NR concentration 270 nM, RXRa partner concentration 90 nM)
In short: as §1

[5] = system: LXRb homodimer (NR concentration 270 nM)
In short: as §1

[6] = system: PPARa:RXRa (NR concentration 270 nM, RXRa partner concentration 90 nM)
In short: as §1

[7] = system: PPARg:RXRa (NR concentration 180 nM, RXRa partner concentration 90 nM)
In short: as §1

[8] = system: PPARg:RXRa 270nM:90nM, anti-RXR (NR concentration 270 nM, RXRa partner concentration 90 nM)
In short: as §1

[9] = system: PPARg:RXRa 30nM:10nM, anti-RXR (NR concentration 30 nM, RXRa partner concentration 10 nM)
In short: as §1

[10] = system: PPARg:RXRa 90nM:30nM, anti-RXR (NR concentration 90 nM, RXRa partner concentration 30 nM)
In short: as §1

Sequence | PBM binding z-score [1] | PBM binding z-score [2] | PBM binding z-score [3] | PBM binding z-score [4] | PBM binding z-score [5] | PBM binding z-score [6] | PBM binding z-score [7] | PBM binding z-score [8] | PBM binding z-score [9] | PBM binding z-score [10]
CCTAGCAGGCCAGGGTTACTCAAGCATTTCGCTT | -0.32 | 0.0268 | -0.897 | 0.041 | -1.32 | 0.412 | -0.105 | 0.539 | -0.759 | -0.212
CTACCAAGGTGAATAAGGTCGTTGATTACTATTC | 1.18 | 1.3 | 0.402 | 1.58 | -0.326 | 2.22 | 0.631 | 1.01 | 0.203 | 0.602
CCTAGCAGGCCTGGGTCACTCAAGCATTTCGCTT | 0.369 | 0.545 | -0.474 | 0.861 | -0.369 | 1.34 | -0.336 | 0.314 | -0.828 | -0.485
TAACCAAGGTGAGCTGAGGTCGTTGATCCAACTC | 2.66 | 1.63 | -0.195 | 0.348 | -0.934 | 1.81 | 0.206 | 0.531 | -0.0525 | 0.137
CAAACTAGGTCAAGCGGTCAAAGTCCGCTTCCCG | 5.13 | 4.54 | 4.1 | 2.97 | 0.774 | 5.57 | 8.35 | 7.55 | 5.13 | 7.38
ATCGAAAGGTCGAGGTGAGGATAGAGAAAGGGAA | 4.33 | 3.16 | 0.082 | 2.64 | 0.457 | 4.44 | 3.06 | 3.83 | 1.33 | 2.81
CGTAGTTGGTCAGGAGGTCACACACCGGATATGA | 3.37 | 3.49 | 2.03 | 3.36 | 0.65 | 4.17 | 2.96 | 4.01 | 1.36 | 3.36
ACTCGGAGGACAAAGGTCAGATCTACGCCAGTGA | 4.14 | 4.18 | 1.82 | 3.46 | 1 | 4.65 | 7.02 | 6.8 | 5.45 | 6.92
CAAACTAGGTCACGAAAGGTCAAAGTCGAATGAC | 7.74 | 8.37 | 7.89 | 7.46 | 2.8 | 6.76 | 10.7 | 8.68 | 7.48 | 8.74
CCTACTGGGCCAAAGGTCAATGATTCCAATGCTC | 4.07 | 4.39 | 2.6 | 4.52 | 0.165 | 6.29 | 12.1 | 10.4 | 10 | 12.8
ACAGTCAGGTGAGTGAAGGTAACTCAGCTGGACG | 0.264 | 0.217 | -0.578 | -0.682 | -0.538 | -0.317 | 0.268 | 0.101 | -0.17 | -0.277
CCTGCTAGGTCATGGTAAGCTAATCTACAGTATG | 3.82 | 2.46 | 0.0967 | 1.86 | -0.0761 | 3.64 | 2.48 | 2.64 | 0.993 | 1.66
GATGCAGGGTCAAGGCCAGAGTACGCGTATTGAT | 6.64 | 3.82 | -0.363 | 3.54 | -0.254 | 5.74 | 5.22 | 4.93 | 1.79 | 3.61
TCGAGTAGGTAAGTCGGGGCATTCAGCCAACATA | -0.0236 | -0.0704 | -0.439 | -0.175 | -0.922 | 0.0443 | -0.3 | 0.0863 | 0.929 | 0.572
ATCTCTAGGTAAGACTCACTTCAGTGAAGAACGC | 0.0875 | 0.0793 | -0.134 | 0.11 | 0.863 | 0.00782 | 0.276 | 0.0551 | 0.479 | 0.192
CCTATTAGTTGACCATAAGGGCAATCGAAGCTCG | 0.68 | 0.259 | 0.71 | 0.623 | 0.695 | 0.456 | 0.434 | 0.366 | 0.122 | 0.461
CGTACAAGGTCAATGCTAGGTCAGTGAAAGCATT | 7.34 | 6 | 2.7 | 4.55 | 1.54 | 5.5 | 5.12 | 5.6 | 2.08 | 4.22
CCGAGTGGGGCAAGGTTACCATAACGCACAGCCA | 0.236 | 0.965 | -0.227 | 0.664 | -0.711 | 1.78 | 2.73 | 2.77 | 0.815 | 2.3
AGTCAAAGTTCATCTAGGTAACGTTAGATATGCT | 6.45 | 6.1 | 5.46 | 3.96 | 1.99 | 4.88 | 6.36 | 6.31 | 3.3 | 5.58
TCATATAGGTAATACAGGTGAAAGTAGGCATCTA | 0.885 | 1.45 | 0.55 | 1.22 | 0.295 | 2.15 | 2.26 | 2.62 | 3.8 | 3.24
TAGCCTATGTCATGGGCCAGTATACCACGCGAAC | -0.15 | -0.356 | -0.253 | -0.589 | -0.827 | -0.267 | 0.56 | -0.0658 | -0.369 | -0.213
ACTCGGAGGACAAAGGTCAGCGCTACGCCAGTGA | 4.44 | 4.2 | 1.62 | 3.51 | 0.168 | 5.24 | 8.05 | 7.77 | 7.19 | 8.33
CCGACTGCGGCAAGGTTACCATAACGCACAGCCA | 0.311 | 0.827 | 0.0346 | 0.9 | -0.64 | 1.02 | 0.614 | -0.189 | -0.715 | -0.26
